# Reference: article PMC7862700, “An all-to-all approach to the identification of sequence-specific readers for epigenetic DNA modifications on cytosine”
# Key:
# Assay in all cases: DAPPL (digital affinity profiling via proximity ligation, sequencing); 10 mM Tris-HCl pH 7.5, 50 mM NaCl, 1 mM DTT, 4% glycerol, room temperature, 30 min; GST-TFs on glutathione beads, 16-mer random dsDNA library, 0.1% formaldehyde crosslink after washing; high values mean tight binding
# FLI1 = molecular target: T1, FLI1 (Homo sapiens, UniProt Q01543 1-452); settings: protein: recombinant; tags: N-terminal GST; dsDNA, one strand shown
# T1 sequence: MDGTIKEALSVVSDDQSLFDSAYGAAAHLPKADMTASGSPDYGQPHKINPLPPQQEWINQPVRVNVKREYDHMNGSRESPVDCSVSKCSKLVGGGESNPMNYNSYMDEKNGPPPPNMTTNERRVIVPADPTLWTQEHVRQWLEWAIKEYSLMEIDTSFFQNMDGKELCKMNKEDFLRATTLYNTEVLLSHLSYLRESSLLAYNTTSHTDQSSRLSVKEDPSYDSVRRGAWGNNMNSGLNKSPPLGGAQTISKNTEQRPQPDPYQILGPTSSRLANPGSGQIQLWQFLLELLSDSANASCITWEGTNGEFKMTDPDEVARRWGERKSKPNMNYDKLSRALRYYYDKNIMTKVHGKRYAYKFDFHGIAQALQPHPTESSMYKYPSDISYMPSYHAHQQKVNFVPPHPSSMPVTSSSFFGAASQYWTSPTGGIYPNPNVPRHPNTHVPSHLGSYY
# In short: (§1)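 GST fusions of human transcription factors were expressed in yeast and captured with glutathione beads. Once given DNA barcodes and pooled alongside a tag-only sample, they were incubated for 30 min at room temperature with 200 nmole of a random double-stranded 16-mer DNA library in Tris/NaCl/DTT/glycerol buffer, then washed, crosslinked (0.1% formaldehyde), proximity-ligated, PCR-amplified and sequenced on an Illumina NextSeq500. The binding signal of each hexamer is its read frequency for a factor divided by its frequency for the tag-only sample.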
# ELK1 = molecular target: T2, ELK1 (Homo sapiens, UniProt P19419 1-428); settings: protein: recombinant; tags: N-terminal GST; dsDNA, one strand shown
# T2 sequence: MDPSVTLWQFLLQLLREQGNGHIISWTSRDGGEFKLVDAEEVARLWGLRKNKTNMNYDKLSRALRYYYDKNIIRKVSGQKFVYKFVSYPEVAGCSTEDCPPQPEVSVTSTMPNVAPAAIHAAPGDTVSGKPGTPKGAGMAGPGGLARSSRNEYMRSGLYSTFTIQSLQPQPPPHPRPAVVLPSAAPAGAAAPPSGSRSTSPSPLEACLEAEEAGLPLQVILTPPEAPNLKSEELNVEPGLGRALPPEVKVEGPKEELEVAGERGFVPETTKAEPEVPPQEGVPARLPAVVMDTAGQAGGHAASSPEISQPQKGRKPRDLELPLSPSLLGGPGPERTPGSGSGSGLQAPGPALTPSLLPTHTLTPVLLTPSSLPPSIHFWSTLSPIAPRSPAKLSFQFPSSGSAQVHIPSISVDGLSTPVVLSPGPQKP
# In short: as §1
# GABPA = molecular target: T3, GABPA (Homo sapiens, UniProt Q06546 1-454); settings: protein: recombinant; tags: N-terminal GST; dsDNA, one strand shown
# T3 sequence: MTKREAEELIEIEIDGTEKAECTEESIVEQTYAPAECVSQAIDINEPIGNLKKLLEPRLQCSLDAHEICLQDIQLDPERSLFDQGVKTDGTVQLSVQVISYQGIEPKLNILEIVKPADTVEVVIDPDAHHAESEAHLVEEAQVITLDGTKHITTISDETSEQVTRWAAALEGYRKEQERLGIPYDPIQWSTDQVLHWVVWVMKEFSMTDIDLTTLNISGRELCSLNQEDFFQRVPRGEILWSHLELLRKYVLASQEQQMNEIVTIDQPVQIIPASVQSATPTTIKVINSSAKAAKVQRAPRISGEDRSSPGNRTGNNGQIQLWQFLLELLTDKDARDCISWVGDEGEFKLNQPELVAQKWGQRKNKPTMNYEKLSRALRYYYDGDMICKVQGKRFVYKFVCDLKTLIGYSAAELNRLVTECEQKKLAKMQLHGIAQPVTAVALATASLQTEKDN
# In short: as §1
# ERG = molecular target: T4, ERG (Homo sapiens, UniProt P11308 1-479); settings: protein: recombinant; tags: N-terminal GST; dsDNA, one strand shown
# T4 sequence: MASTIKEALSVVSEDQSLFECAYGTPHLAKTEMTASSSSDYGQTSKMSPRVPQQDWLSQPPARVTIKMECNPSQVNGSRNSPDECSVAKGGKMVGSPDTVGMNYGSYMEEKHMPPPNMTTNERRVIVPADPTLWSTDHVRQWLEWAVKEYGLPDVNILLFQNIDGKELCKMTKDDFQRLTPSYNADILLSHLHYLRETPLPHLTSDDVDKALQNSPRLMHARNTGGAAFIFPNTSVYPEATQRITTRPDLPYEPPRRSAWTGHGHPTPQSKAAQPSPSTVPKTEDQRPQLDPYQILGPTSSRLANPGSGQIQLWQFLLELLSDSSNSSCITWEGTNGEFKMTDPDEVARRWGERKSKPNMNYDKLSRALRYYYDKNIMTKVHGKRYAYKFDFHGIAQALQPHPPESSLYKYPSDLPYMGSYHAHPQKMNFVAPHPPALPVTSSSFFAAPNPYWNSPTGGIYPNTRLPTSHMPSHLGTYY
# In short: as §1
# ELF1 = ELF1 (Homo sapiens, UniProt P32519 1-619); settings: protein: recombinant; tags: N-terminal GST; dsDNA, one strand shown
# ELF1, sequence (P32519 whole entry): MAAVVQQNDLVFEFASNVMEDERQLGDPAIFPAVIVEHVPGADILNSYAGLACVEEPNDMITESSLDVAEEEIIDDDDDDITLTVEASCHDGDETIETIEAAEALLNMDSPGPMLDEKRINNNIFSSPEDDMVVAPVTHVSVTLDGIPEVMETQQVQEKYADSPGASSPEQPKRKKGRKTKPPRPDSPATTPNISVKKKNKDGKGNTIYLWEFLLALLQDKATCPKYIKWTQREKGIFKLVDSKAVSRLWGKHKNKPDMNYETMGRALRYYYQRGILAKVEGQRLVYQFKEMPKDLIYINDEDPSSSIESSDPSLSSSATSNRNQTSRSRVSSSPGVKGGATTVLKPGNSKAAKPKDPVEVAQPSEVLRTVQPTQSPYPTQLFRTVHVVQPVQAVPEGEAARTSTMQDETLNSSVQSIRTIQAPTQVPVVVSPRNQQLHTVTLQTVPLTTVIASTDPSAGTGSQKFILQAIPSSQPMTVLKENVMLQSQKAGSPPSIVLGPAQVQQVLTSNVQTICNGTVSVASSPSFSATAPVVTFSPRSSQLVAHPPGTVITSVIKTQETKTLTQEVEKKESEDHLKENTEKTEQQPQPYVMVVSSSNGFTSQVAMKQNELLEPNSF
# In short: as §1
# EHF = molecular target: T5, EHF (Homo sapiens, UniProt Q9NZC4 1-300); settings: protein: recombinant; tags: N-terminal GST; dsDNA, one strand shown
# T5 sequence: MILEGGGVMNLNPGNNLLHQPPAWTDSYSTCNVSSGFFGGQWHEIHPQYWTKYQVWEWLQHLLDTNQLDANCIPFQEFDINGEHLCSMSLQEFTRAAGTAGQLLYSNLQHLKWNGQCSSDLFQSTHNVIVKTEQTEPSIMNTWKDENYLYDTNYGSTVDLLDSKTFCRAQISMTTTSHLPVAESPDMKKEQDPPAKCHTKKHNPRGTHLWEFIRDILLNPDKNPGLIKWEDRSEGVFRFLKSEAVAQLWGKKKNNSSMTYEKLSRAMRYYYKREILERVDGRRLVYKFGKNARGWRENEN
# In short: as §1
# SPI1 = SPI1 (Homo sapiens, UniProt P17947 1-270); settings: protein: recombinant; tags: N-terminal GST; dsDNA, one strand shown
# In short: as §1
# SPIB = SPIB (Homo sapiens, UniProt Q01892 1-262); settings: protein: recombinant; tags: N-terminal GST; dsDNA, one strand shown
# SPIB, sequence (Q01892 whole entry): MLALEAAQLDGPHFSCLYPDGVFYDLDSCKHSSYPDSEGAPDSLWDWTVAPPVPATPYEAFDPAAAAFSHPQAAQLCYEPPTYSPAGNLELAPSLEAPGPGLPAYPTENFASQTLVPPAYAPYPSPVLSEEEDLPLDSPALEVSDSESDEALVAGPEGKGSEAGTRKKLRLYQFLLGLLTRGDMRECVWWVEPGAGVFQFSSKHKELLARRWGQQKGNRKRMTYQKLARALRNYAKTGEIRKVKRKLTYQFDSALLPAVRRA
# In short: as §1
# ELK3 = molecular target: T6, ELK3 (Homo sapiens, UniProt P41970 1-407); settings: protein: recombinant; tags: N-terminal GST; dsDNA, one strand shown
# T6 sequence: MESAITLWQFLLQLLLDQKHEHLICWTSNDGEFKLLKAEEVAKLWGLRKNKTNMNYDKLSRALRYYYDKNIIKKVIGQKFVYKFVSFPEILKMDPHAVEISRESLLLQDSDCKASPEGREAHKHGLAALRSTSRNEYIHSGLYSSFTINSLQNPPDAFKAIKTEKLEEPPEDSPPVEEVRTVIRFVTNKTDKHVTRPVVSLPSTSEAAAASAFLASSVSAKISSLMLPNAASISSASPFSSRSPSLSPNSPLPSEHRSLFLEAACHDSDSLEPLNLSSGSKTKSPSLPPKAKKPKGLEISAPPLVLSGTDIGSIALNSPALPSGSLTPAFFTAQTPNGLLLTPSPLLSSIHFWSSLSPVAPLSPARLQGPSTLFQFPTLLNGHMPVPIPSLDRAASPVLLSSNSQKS
# In short: as §1
# FEV = molecular target: T7, FEV (Homo sapiens, UniProt Q99581 1-238); settings: protein: recombinant; tags: N-terminal GST; dsDNA, one strand shown
# T7 sequence: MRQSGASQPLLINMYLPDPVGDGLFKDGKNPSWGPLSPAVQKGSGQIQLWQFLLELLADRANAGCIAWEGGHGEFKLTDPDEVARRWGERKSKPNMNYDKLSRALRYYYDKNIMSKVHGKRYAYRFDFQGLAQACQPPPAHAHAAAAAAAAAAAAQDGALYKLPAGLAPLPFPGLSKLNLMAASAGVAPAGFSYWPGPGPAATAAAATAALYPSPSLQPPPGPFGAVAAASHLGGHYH
# In short: as §1
# ETV5 = ETV5 (Homo sapiens, UniProt P41161 1-510); settings: protein: recombinant; tags: N-terminal GST; dsDNA, one strand shown
# ETV5, sequence (P41161 whole entry): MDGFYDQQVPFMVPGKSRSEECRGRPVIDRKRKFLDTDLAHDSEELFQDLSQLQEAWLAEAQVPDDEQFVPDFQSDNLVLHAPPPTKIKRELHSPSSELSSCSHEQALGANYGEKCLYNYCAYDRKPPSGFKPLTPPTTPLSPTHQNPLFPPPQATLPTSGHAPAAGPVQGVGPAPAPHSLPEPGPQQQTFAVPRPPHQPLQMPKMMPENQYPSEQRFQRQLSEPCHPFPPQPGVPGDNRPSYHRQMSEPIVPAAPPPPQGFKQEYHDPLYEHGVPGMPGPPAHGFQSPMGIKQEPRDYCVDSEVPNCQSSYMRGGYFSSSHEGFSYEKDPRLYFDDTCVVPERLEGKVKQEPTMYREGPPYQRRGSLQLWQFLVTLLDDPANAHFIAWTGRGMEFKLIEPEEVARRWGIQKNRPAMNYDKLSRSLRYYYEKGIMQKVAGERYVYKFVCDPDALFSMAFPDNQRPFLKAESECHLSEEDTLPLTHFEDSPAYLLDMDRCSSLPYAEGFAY
# In short: as §1
# HSF1 = HSF1 (Homo sapiens, UniProt Q00613 1-529); settings: protein: recombinant; tags: N-terminal GST; chain copies: 3; dsDNA, one strand shown
# HSF1, sequence (Q00613 whole entry): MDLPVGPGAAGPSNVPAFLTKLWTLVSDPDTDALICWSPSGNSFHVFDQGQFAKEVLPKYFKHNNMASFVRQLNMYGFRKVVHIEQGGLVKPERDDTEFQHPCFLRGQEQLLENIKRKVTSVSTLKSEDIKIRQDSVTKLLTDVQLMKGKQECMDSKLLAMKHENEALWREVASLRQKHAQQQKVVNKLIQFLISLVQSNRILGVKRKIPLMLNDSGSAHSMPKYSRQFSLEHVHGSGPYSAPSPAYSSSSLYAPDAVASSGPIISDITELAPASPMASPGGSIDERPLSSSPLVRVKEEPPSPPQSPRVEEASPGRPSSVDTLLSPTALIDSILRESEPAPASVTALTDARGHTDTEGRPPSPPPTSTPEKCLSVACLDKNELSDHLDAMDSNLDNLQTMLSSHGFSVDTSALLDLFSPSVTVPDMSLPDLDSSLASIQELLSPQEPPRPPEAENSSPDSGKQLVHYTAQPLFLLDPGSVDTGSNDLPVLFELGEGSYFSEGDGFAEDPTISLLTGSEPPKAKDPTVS
# In short: as §1
# SPIC = molecular target: T8, SPIC (Homo sapiens, UniProt Q8N5J4 1-248); settings: protein: recombinant; tags: N-terminal GST; dsDNA, one strand shown
# T8 sequence: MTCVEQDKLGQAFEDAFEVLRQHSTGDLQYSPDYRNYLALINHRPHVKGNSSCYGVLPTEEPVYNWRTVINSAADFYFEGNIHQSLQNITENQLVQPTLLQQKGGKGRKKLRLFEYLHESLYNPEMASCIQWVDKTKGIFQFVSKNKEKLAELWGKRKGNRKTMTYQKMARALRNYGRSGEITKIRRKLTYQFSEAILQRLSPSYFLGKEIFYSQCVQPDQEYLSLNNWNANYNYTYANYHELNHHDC
# In short: as §1
# ELF4 = ELF4 (Homo sapiens, UniProt Q99607 1-663); settings: protein: recombinant; tags: N-terminal GST; dsDNA, one strand shown
# ELF4, sequence (Q99607 whole entry): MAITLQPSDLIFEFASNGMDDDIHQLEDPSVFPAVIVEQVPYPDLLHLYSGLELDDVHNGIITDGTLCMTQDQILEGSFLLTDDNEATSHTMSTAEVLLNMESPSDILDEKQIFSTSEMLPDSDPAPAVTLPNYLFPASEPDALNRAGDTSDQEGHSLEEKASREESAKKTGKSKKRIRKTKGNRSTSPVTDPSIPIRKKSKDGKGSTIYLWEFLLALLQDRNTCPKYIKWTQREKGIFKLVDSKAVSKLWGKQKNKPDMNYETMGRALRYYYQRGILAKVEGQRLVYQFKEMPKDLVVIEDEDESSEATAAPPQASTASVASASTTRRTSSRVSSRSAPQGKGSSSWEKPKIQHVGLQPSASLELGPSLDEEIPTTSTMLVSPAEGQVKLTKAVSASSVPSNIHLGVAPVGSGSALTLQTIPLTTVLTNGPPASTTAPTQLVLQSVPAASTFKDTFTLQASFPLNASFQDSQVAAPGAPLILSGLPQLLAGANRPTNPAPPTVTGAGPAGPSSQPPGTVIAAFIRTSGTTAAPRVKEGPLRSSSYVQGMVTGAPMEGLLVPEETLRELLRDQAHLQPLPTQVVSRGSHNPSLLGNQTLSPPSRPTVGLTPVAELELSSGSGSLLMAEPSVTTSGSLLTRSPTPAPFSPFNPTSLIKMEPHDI
# In short: as §1
# ELK4 = molecular target: T9, ELK4 (Homo sapiens, UniProt P28324-2 1-405); settings: protein: recombinant; tags: N-terminal GST; dsDNA, one strand shown
# T9 sequence: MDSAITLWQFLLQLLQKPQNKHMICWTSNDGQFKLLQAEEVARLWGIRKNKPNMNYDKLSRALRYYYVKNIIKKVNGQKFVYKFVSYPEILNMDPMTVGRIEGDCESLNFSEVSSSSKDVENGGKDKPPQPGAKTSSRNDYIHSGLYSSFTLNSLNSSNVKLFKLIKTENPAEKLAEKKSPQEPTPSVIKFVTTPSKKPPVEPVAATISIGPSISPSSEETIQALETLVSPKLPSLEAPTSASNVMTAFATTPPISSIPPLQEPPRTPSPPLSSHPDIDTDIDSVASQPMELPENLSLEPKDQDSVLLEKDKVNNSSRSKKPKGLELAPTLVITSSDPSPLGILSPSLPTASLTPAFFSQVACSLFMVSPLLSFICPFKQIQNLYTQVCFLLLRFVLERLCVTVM
# In short: as §1
# ETV2 = molecular target: T10, ETV2 (Homo sapiens, UniProt O00321 1-342); settings: protein: recombinant; tags: N-terminal GST; dsDNA, one strand shown
# T10 sequence: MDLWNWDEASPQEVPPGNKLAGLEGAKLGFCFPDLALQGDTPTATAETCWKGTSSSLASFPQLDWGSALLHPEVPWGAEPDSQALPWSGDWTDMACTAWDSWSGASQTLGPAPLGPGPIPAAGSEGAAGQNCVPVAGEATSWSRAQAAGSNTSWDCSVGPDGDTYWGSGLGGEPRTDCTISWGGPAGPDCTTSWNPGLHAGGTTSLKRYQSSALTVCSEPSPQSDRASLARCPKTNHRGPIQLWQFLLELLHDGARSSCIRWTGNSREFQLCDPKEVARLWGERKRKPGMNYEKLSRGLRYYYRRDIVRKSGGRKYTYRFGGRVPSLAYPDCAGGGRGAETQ
# In short: as §1
# ELF3 = molecular target: T11, ELF3 (Homo sapiens, UniProt P78545 1-371); settings: protein: recombinant; tags: N-terminal GST; dsDNA, one strand shown
# T11 sequence: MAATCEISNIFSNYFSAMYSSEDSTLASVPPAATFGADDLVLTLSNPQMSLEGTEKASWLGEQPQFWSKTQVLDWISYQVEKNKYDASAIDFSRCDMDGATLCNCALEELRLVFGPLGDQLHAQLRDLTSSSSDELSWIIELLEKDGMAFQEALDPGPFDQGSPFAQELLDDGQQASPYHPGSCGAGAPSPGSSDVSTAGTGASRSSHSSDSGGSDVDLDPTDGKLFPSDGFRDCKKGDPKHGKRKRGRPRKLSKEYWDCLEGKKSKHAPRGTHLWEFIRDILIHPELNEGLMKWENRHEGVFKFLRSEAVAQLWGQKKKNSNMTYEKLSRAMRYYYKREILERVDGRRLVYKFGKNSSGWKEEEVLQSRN
# In short: as §1
# CRX = CRX (Homo sapiens, UniProt O43186 1-299); settings: protein: recombinant; tags: N-terminal GST; dsDNA, one strand shown
# CRX, sequence (O43186 whole entry): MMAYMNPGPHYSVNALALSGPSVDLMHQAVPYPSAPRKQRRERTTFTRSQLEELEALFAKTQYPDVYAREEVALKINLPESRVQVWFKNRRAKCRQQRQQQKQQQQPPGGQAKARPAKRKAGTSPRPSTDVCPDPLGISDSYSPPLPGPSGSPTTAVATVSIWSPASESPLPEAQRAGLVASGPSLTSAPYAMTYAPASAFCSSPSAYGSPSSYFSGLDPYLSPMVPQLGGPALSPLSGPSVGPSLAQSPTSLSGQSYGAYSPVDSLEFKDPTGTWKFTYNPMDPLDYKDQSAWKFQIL
# In short: as §1
# ETV1 = ETV1 (Homo sapiens, UniProt P50549 1-477); settings: protein: recombinant; tags: N-terminal GST; dsDNA, one strand shown
# ETV1, sequence (P50549 whole entry): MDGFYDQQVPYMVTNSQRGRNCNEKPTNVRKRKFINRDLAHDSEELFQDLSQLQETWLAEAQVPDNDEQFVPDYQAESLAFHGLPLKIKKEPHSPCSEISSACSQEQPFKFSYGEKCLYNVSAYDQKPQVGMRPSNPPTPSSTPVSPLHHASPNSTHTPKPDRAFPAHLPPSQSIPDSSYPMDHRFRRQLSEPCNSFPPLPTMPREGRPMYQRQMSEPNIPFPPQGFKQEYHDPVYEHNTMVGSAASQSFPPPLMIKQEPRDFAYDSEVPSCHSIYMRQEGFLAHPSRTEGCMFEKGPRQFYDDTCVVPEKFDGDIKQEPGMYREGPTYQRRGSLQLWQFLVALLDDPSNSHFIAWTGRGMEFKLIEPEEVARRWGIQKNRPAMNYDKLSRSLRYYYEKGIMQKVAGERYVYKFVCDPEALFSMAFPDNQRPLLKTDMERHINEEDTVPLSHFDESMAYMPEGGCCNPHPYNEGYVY
# In short: as §1
sequence,measurement,setting,value
CAATCC,binding signal,FLI1,"1.17 fold enrichment (6-mer frequency, TF over GST control)"
same,binding signal,ELK1,"1.19 fold enrichment (6-mer frequency, TF over GST control)"
same,binding signal,GABPA,"1.26 fold enrichment (6-mer frequency, TF over GST control)"
same,binding signal,ERG,"1.24 fold enrichment (6-mer frequency, TF over GST control)"
same,binding signal,ELF1,"1.22 fold enrichment (6-mer frequency, TF over GST control)"
same,binding signal,EHF,"1.07 fold enrichment (6-mer frequency, TF over GST control)"
same,binding signal,SPI1,"1.12 fold enrichment (6-mer frequency, TF over GST control)"
same,binding signal,SPIB,"1.2 fold enrichment (6-mer frequency, TF over GST control)"
same,binding signal,ELK3,"1.08 fold enrichment (6-mer frequency, TF over GST control)"
same,binding signal,FEV,"1.17 fold enrichment (6-mer frequency, TF over GST control)"
same,binding signal,ETV5,"1.12 fold enrichment (6-mer frequency, TF over GST control)"
same,binding signal,HSF1,"1.37 fold enrichment (6-mer frequency, TF over GST control)"
same,binding signal,SPIC,"1.11 fold enrichment (6-mer frequency, TF over GST control)"
same,binding signal,ELF4,"1.19 fold enrichment (6-mer frequency, TF over GST control)"
same,binding signal,ELK4,"1.19 fold enrichment (6-mer frequency, TF over GST control)"
same,binding signal,ETV2,"1.38 fold enrichment (6-mer frequency, TF over GST control)"
same,binding signal,ELF3,"1.3 fold enrichment (6-mer frequency, TF over GST control)"
same,binding signal,CRX,"1.6 fold enrichment (6-mer frequency, TF over GST control)"
same,binding signal,ETV1,"1.19 fold enrichment (6-mer frequency, TF over GST control)"
